In the supplement of paper PMC10849652:
About 7,900 targets were measured; listed, in parts, are those with a hit and a random draw of the rest. About 0.6% of all pairs of compound and target were hits. Values without a mark were called inactive.

Each target was assayed with Cc1sc2c(c1C)C(c1ccc(Cl)cc1)=N[C@@H](CC(=O)OC(C)(C)C)c1nnc(C)n1-2 (assay: log2 fold change, soluble protein after heating vs DMSO (PISA); higher = thermal stabilisation; K562 cells, 10 uM, 30 min; active = over 0.2 and 3.5 SD of the protein, either way, in both replicates (recomputed)).
Summary of the method: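 Values are thermal stability changes relative to control samples and are taken from duplicates. They are stated as log2 fold changes. Before quantification by TMTpro 16plex LC-MS/MS with equalised channel sums, K562 cells at 2×10^6 cells/mL were treated with 10 μM compound for 30 min, heated in aliquots for 3 min across 48°C-58°C, pooled, extracted in PBS with 0.5% NP-40 at 4°C, and centrifuged at 21,000xg for 90 min to give the soluble supernatant.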

UniProt O00767, sequence (O00767 whole entry, looked up): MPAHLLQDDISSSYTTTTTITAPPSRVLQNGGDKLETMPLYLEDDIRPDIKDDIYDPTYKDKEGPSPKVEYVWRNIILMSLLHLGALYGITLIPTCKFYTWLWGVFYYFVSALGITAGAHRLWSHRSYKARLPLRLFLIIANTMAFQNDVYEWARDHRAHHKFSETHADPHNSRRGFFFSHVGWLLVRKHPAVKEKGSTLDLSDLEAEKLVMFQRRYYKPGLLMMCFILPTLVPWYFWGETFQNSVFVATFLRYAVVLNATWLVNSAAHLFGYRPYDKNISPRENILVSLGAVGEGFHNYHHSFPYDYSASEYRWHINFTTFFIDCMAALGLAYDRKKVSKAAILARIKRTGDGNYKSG
UniProt Q8NBJ9, sequence (Q8NBJ9 whole entry, looked up): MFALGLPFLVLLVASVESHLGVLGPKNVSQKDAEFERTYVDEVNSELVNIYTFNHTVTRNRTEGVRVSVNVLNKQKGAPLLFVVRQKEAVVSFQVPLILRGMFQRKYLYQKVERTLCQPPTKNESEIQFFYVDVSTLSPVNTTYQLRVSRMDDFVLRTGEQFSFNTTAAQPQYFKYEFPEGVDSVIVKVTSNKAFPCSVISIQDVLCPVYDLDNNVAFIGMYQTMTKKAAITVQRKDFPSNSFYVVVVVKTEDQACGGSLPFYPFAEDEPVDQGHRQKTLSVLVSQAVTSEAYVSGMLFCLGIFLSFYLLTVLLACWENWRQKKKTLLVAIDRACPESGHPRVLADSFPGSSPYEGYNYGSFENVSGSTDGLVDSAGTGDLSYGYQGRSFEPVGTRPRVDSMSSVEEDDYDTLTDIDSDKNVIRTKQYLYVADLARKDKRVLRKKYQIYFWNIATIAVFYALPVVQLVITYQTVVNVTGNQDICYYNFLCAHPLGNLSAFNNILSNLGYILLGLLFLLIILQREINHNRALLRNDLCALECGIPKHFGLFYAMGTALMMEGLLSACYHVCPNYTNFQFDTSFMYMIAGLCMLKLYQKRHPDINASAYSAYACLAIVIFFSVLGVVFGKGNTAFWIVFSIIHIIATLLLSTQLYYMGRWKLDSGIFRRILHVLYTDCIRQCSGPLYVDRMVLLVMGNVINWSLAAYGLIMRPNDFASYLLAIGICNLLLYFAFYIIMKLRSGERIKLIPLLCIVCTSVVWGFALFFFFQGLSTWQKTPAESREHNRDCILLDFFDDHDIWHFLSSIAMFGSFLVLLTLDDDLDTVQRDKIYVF
UniProt Q8TD22, sequence (Q8TD22 whole entry, looked up): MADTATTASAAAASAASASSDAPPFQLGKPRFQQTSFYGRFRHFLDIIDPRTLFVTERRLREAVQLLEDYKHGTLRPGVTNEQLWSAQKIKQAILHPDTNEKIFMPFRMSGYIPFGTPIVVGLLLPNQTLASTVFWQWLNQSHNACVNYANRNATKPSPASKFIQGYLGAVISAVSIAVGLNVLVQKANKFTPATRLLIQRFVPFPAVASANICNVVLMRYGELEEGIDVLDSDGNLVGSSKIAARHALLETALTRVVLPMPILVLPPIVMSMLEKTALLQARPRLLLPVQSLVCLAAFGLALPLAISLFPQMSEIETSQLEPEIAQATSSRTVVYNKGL
UniProt Q9Y3L5, sequence (Q9Y3L5 whole entry, looked up): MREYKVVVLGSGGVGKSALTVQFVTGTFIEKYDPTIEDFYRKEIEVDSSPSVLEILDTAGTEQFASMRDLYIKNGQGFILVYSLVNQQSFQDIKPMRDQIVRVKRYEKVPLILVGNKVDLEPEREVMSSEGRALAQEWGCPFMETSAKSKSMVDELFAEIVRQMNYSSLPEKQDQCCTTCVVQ
UniProt Q86X27, sequence (Q86X27 whole entry, looked up): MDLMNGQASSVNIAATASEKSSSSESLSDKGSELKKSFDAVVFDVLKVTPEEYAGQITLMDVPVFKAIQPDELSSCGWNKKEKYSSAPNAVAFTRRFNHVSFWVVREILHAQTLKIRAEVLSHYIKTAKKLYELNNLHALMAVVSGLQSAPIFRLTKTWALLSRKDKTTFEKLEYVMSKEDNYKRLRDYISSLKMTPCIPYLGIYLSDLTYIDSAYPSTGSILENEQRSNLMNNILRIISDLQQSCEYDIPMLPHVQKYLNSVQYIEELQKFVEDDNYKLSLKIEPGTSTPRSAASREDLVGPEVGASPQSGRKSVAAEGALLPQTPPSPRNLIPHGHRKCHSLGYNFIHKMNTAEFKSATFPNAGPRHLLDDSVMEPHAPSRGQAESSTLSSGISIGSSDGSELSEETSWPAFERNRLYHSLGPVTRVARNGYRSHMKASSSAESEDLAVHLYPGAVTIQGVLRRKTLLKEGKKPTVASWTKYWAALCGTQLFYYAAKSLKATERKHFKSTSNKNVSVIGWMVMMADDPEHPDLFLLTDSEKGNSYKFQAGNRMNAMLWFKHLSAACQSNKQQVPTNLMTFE
UniProt Q15349, sequence (Q15349 whole entry, looked up): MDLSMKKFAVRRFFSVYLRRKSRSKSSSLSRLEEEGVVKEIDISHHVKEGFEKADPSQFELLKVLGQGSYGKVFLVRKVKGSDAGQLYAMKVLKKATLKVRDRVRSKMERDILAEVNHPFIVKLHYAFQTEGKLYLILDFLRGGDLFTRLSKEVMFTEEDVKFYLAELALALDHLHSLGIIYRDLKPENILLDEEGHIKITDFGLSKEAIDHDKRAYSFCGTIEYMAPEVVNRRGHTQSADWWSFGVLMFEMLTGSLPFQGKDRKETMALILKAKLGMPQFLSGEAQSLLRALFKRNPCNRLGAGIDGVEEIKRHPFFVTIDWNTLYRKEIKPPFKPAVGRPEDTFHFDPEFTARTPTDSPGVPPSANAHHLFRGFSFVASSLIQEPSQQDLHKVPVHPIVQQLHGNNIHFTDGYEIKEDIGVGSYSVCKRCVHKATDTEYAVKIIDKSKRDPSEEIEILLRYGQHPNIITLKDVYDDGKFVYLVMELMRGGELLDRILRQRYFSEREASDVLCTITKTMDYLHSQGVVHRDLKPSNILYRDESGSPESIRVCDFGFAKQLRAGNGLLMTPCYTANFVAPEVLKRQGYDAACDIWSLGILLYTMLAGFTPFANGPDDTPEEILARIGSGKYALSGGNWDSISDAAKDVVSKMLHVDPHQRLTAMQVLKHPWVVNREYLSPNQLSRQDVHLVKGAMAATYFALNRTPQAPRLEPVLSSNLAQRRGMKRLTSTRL
UniProt O00584, sequence (O00584 whole entry, looked up): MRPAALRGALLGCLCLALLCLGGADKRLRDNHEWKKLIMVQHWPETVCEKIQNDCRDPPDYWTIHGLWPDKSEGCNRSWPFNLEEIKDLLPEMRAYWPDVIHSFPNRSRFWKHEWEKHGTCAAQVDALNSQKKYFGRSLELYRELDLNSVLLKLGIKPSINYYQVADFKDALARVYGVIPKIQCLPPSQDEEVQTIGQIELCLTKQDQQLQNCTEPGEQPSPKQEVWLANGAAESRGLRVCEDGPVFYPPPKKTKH
UniProt Q96T51, sequence (Q96T51 whole entry, looked up): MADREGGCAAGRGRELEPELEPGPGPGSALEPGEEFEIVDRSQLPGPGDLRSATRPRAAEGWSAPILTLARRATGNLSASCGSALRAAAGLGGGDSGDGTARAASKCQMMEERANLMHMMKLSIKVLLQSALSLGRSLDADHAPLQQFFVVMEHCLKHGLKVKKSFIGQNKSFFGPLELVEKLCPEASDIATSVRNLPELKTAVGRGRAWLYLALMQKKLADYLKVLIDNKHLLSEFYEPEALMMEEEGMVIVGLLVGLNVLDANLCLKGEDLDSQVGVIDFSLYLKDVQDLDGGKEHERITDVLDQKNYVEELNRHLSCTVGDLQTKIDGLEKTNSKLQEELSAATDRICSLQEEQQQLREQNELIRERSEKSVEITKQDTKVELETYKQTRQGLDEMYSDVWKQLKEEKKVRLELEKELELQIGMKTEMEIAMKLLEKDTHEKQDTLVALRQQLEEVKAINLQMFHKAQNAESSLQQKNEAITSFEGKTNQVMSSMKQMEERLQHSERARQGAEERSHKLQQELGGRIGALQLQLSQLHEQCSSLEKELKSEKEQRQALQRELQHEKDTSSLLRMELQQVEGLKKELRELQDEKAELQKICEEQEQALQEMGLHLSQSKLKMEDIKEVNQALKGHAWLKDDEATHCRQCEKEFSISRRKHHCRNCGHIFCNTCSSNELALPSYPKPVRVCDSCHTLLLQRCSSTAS
UniProt Q8NEM2, sequence (Q8NEM2 whole entry, looked up): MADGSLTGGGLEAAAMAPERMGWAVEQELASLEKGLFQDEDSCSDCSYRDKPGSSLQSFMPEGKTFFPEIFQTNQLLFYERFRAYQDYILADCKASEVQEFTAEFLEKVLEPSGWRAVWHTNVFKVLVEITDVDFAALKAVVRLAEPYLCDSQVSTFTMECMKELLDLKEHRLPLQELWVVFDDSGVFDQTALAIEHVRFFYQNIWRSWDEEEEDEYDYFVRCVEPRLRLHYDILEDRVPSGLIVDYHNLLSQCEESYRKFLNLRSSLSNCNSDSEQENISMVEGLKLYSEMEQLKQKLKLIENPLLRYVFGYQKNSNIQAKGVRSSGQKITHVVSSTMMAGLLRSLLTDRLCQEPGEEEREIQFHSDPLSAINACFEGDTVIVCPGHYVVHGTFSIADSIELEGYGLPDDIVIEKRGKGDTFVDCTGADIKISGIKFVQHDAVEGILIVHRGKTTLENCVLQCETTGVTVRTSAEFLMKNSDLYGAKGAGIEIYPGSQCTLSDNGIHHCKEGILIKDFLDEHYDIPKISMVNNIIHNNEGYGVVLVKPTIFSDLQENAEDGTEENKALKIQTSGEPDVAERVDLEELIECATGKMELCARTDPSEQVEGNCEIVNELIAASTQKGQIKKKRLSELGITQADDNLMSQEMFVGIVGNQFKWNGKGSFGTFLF
UniProt Q96GF1, sequence (Q96GF1 whole entry, looked up): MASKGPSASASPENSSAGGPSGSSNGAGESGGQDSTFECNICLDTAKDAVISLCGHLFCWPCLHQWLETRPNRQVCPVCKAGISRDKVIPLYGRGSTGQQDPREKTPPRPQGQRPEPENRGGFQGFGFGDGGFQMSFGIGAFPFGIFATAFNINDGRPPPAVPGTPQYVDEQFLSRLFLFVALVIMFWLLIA

RNF185 (UniProt Q96GF1) and RPS19 (UniProt P39019) are within 0.2 log units of each other in log2 fold change: 0.104 for the first, 0.107 for the second.

ROCK1 (UniProt Q13464) and SCAF8 isoform 2 (UniProt Q9UPN6) are within 0.2 log units of each other in log2 fold change: -0.018 for the first, -0.016 for the second.

SACM1L (UniProt Q9NTJ5) and SCPEP1 (UniProt Q9HB40) are within 0.2 log units of each other in log2 fold change: -0.044 for the first, 0.007 for the second.

RPS21 (UniProt P63220) and SFXN5 (UniProt Q8TD22) are within 0.2 log units of each other in log2 fold change: 0.017 for the first, 0.007 for the second.

RBM4 (UniProt Q9BWF3) and RNASET2 (UniProt O00584) are within 0.2 log units of each other in log2 fold change: 0.009 for the first, -0.013 for the second.

SHCBP1 (UniProt Q8NEM2) and RBM25 (UniProt P49756) are within 0.2 log units of each other in log2 fold change: -0.089 for the first, 0.051 for the second.

SEPTIN5 (UniProt Q99719) and RNPEP (UniProt Q9H4A4) are within 0.2 log units of each other in log2 fold change: -0.045 for the first, -0.015 for the second.

SH3GLB2 (UniProt Q9NR46) and SCD (UniProt O00767) are within 0.2 log units of each other in log2 fold change: 0.004 for the first, 0.054 for the second.

SEH1L isoform 1 (UniProt Q96EE3) and RAD50 isoform 2 (UniProt Q92878) are within 0.2 log units of each other in log2 fold change: -0.014 for the first, 0 for the second.

RALGPS2 (UniProt Q86X27) and SIRT2 (UniProt Q8IXJ6) are within 0.2 log units of each other in log2 fold change: 0.116 for the first, 0.093 for the second.

SLC1A5 (UniProt Q15758) and SDCBP (UniProt O00560) are within 0.2 log units of each other in log2 fold change: 0.013 for the first, 0.04 for the second.

RTN4IP1 (UniProt Q8WWV3) and RUFY1 (UniProt Q96T51) are within 0.2 log units of each other in log2 fold change: -0.051 for the first, 0.002 for the second.

RAB9A (UniProt P51151) and RAC3 (UniProt P60763) are within 0.2 log units of each other in log2 fold change: -0.04 for the first, -0.025 for the second.

SLC12A5 (UniProt Q9H2X9) and SH3GL1 (UniProt Q99961) are within 0.2 log units of each other in log2 fold change: -0.064 for the first, 0.002 for the second.

RBM27 (UniProt Q9P2N5) and RPS14 (UniProt P62263) are within 0.2 log units of each other in log2 fold change: 0.029 for the first, 0.078 for the second.

RPS6KA2 isoform 2 (UniProt Q15349) and RIOK3 (UniProt O14730) are within 0.2 log units of each other in log2 fold change: -0.015 for the first, -0.008 for the second.

SIDT2 isoform 2 (UniProt Q8NBJ9) and RRAS2 isoform 4 (UniProt P62070) are within 0.2 log units of each other in log2 fold change: -0.115 for the first, -0.03 for the second.

RAB3IL1 (UniProt E9PK89) and RAP2C (UniProt Q9Y3L5) are within 0.2 log units of each other in log2 fold change: 0.15 for the first, 0.038 for the second.

RAD50, A0A494C0Y7 and RNF220 (UniProt Q5VTB9) are within 0.2 log units of each other in log2 fold change: 0.104 for the first, -0.045 for the second.

Compared with RIPK1 (UniProt Q13546), RPS13 (UniProt P62277) is higher in log2 fold change: -0.048 for the first, 0.213 for the second.
